# Measured values published in ChEMBL document CHEMBL3433997, “St. Jude Leishmania screening dataset” (2016).
# What was measured:
# Type in all cases: functional
# [1] = target: Solute carrier family 2, facilitated glucose transporter member 1 (Homo sapiens) (UniProt P11166); assay: ST_JUDE_LEISH: Cytotoxicity at 2uM final concentration against transgenic Leishmania Mexicana promastigotes LmGLUT1 that are glucose transport deficient and complemented with the human glucose transporter GLUT1. Activity is measured by DNA content using SYBR green in vitro
# [2] = target: Hexose transporter 1 (Plasmodium falciparum) (UniProt O97467); assay: ST_JUDE_LEISH: Cytotoxicity at 2uM final concentration against transgenic Leishmania Mexicana promastigotes LmPfHT that are glucose transport deficient and complemented with the Plasmodium falciparum hexose transporter. Activity is measured by DNA content using SYBR green in vitro
# [3] = target: Glucose transporter (Leishmania mexicana) (UniProt O61059); assay: ST_JUDE_LEISH: Cytotoxicity at 2uM final concentration against transgenic Leishmania Mexicana promastigotes LmGT2 that are glucose transport deficient and complemented with the L. Mexicana glucose transporter 2. Activity is measured by DNA content using SYBR green in vitro
# Sequence of Solute carrier family 2, facilitated glucose transporter member 1 (Homo sapiens) (P11166 whole entry): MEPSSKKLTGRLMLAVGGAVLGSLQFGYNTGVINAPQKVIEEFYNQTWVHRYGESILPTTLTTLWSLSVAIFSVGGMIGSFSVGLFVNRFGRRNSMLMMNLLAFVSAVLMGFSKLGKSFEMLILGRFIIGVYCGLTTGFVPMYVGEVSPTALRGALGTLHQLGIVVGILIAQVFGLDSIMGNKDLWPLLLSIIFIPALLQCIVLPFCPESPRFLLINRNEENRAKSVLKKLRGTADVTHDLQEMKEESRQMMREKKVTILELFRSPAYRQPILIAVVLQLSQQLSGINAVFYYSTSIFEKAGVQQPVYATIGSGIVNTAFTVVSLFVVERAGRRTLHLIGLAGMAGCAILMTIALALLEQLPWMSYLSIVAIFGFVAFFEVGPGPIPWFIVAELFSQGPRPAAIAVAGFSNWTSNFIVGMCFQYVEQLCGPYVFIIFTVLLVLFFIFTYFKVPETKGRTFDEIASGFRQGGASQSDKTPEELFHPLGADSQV
SMILES,inhibition [1] [%],inhibition [2] [%],inhibition [3] [%]
CCc1cccc(NC(=O)c2ccc(CN3CCCN(CC4CCCCC4)CC3)cc2)c1,10.3,10,13.4
O=C(Nc1ccc(Cl)cc1Cl)N[C@H]1CCN(CCCCCNC(=O)C2CC2c2ccc(Cl)c(Cl)c2)C1 (some centres undefined),3.75,4.63,4.05
COc1ccc(CNCc2ccsc2)cc1-c1ccc(S(=O)(=O)NCCN2CCCC2)c(C)c1,-0.35,-1.19,-4.07
N=C(N)c1ccc(Nc2nc(Nc3ccc(-c4ccccc4)cc3)ncc2[N+](=O)[O-])cc1,3.15,3.65,3.44
Brc1cc(CNCCCNc2nc3ccccc3[nH]2)sc1Br,6.22,9.1,6.32
CC(C)CCNc1nc2ccccc2nc1Nc1cccc(C(F)(F)F)c1,2.21,3.55,2.32
C=CCn1c(Sc2ccc(C#N)c([N+](=O)[O-])c2)nnc1-c1ccc(Cl)cc1,5.68,5.18,2.18
CC(C)c1ccc(CN2CCC(CNC(=O)c3cc(-c4cccc(C(F)(F)F)c4)cs3)C2)cc1 (centres undefined),1.18,1.74,3.79
Cc1cc(C2CCN(CCCCNC(=O)c3ccc(-c4ccc(C#N)cc4)cc3)CC2)c(C)cc1OCCO,10,12.3,9.78
O=C(Nc1ccc(OC2CCN(Cc3ccc(F)cc3)C2)c(Cl)c1)c1ccoc1 (centres undefined),0.67,1.54,0.61
Cc1cc(N[C@@H](CC(C)C)C(=O)Nc2ccccc2)nc(NCCc2ccccc2)n1,3.68,2.93,0.92
CCn1c(-c2nonc2N)nc2c(-c3cc4ccccc4s3)ncc(C(=O)N3CCC(N)C3)c21 (centres undefined),82.2,98.3,10.9
CCCCn1c(N)c(N(Cc2ccco2)C(=O)C=Cc2cc(OC)c3c(c2)OCCO3)c(O)nc1=O,3.56,1.02,3.32
COc1c(C2CCN(CCCCNC(=O)c3noc(-c4ccc(C#N)cc4)n3)CC2)ccc2c1CCCC2,2.99,1.9,2.85
NC(=O)c1cnc2ccc(-c3cncs3)cc2c1Nc1ccc(F)c(Cl)c1,1.94,2.75,1.95
CC1(C)N=C(N)N=C(N)N1c1ccc2ccccc2c1,3.26,3.3,4.01
COc1cc([N+](=O)[O-])ccc1NC(=O)c1cc(Cl)ccc1O,7.76,6.83,7.02
Cc1[nH]c(C)c(-c2ccc(OCc3ccccc3)cc2)c(=O)c1Br,5.62,1.22,-2.04
